HT1080 IDH1KD tx – kills HT-1080 cells with IDH1 knockdown | Potency, µM (titrated, usually from 46.1 µM), for inactives: at the top dose activity, negative = toxicity, actives largely listed as cytotoxic | AID 686971 | HT-1080 IDH1 knockdown viability, ATP luminescence, 48 h | 2% of 360,000 active;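 further: potency means the concentration at half of the fitted maximal effect; 0% = DMSO wells and -100% = cell-free medium wells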
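% activity derives from luminescence (CellTiter-Glo), normalised to DMSO and no-cell wells. HT-1080-IDH1KD cells, 750/well, had 48 h compound exposure at 37 °C.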
HT1080NT lethal – kills 2HG-producing HT-1080-NT fibrosarcoma cells; Potency, µM (highest dose often 46.1 µM), for inactives: at the highest dose activity, negative = less viability, usual class: cytotoxic; HT-1080-NT fibrosarcoma viability, CellTiter-Glo ATP luminescence, 48 h; 1.6% of 360,000 active;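 further: NT is the 2HG producing partner of a matched IDH1 knockdown line; potency means the concentration at half of the fitted maximal effect; 0% = DMSO-treated cells and -100% = media-only wells without cells; nearly all actives have a fitted effect of over 55% in size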
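Luminescent CellTiter-Glo readout after 48 hours of compound exposure at 37 degrees C defined viability of HT-1080-NT cells. Activity was normalized to DMSO wells and cell-free media wells; concentration-response curves were fitted and assigned curve classes.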
IL1B secr inh – inflammasome signaling inhibition, IL-1 beta readout; THP-1 LPS/ATP IL-1B secretion, AlphaLISA, 16 h; stronger effect = lower value; activity change, % at 57.5 µM; 4.7% of 360,000 active; AID 743279; in the data active means activity change below about -50%; inconclusive means mostly about -30% to -49%
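Secreted IL-1B measured by AlphaLISA bead assay after 16 h compound exposure of THP-1 cells; compounds (final up to 57.5 uM) added 1 h before LPS (250 ng/mL) and ATP (1.25 mM) stimulation; lower signal means less secretion.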
DT40 TDP1 no CPT – qHTS for Inhibitors of human tyrosyl-DNA phosphodiesterase 1 (TDP1): qHTS in cells in absence of CPT. 15% of 420,000 active. AID 686978, 2013. Potency, µM (series often up to 46.2 µM), for the others: top-dose activity change, negative = growth inhibition, most hits filed as inhibitors. DT40 Tdp1-/- hTDP1 cells, no CPT, ATP luminescence, 48 h; further: potency means the concentration at half of the fitted maximal effect; nearly all actives have a fitted effect of over 55% in size
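Growth of hTDP1-complemented DT40 Tdp1-knockout cells is measured by ATP luminescence after at least 48 hr compound exposure at 37 °C, with DMSO substituting for the 20 nM CPT used in the parallel screen.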
TDP1 cell CPT – growth inhibition of DT40 Tdp1-/-;hTDP1 cells with camptothecin (screen for TDP1 inhibitors); chicken DT40 Tdp1-/-;hTDP1 cells + 20 nM CPT, ATP luminescence, 48 h; Potency, µM (titrated, usually from 46.2 µM), without a hit: at the top dose activity change, negative = growth inhibition, actives largely listed as inhibitors; 12% of 420,000 active; further: potency means the concentration at half of the fitted maximal effect; nearly all actives have a fitted effect of over 55% in size
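Chicken DT40 Tdp1-/- cells stably complemented with human TDP1 were seeded at 400 cells/well in medium containing 20 nM camptothecin, exposed to pin-transferred compounds, and grown at 37 °C for at least 48 hr. Viability was read as ATP luminescence.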
Active calls of the source: *; ? = inconclusive; / = not tested or not shown; [ ] = another dose, or the depositor's remark. Hits are enriched below; roughly 19% of the tested compounds scored in any of these assays. Unless noted, the call rests on the fitted dose curve; in most records, active means well fitted curve in the direction sought with a large enough effect; inconclusive means small, poorly fitted or top-dose-only effect, or another doubt; inactive means no such curve, though single readings can be large; an effect the other way counts as inactive or inconclusive. Unless noted, on the % scale 0 is the no-effect control and ±100 the full control effect.

SMILES	HT1080 IDH1KD tx	HT1080NT lethal	IL1B secr inh	DT40 TDP1 no CPT	TDP1 cell CPT
COC(=O)N1CCC2(CCN(Cc3nccs3)CC2)CC1	/	/	/	-26%	-7%
CCOc1cc(/C=N/NC(=O)Cn2nc([N+](=O)[O-])cc2C)cc(Br)c1OCc1ccccc1C	?	?	9	?	23µM*
O=c1c2ccc(Cl)cc2nc(-c2ccc([N+](=O)[O-])cc2)n1O	-23%	-16%	102	8.2µM*	8.2µM*
N#CCC(=O)NCCCc1ccccc1	0%	2%	13	4%	21%
Clc1ccc(-c2nnn3c2nc(NC2CCCCC2)c2ccccc23)cc1	/	/	/	-23%	5%
CC(C)(C)NC(=O)C(c1ccc(F)cc1)N(CC1CCCO1)C(=O)c1csnn1 (centres undefined)	2%	8%	8	1%	7%
C=CCc1cc(Cl)ccc1OC(=O)Nc1cccc(Cl)c1	-17%	-16%	-13	?	?
COc1cnn(-c2ccc(C)cc2)c(=O)c1Br	21%	15%	-4	1%	1%
CCCCC(=O)N/N=C/c1ccc(-c2ccc([N+](=O)[O-])cc2)o1	-5%	-9%	-21	16µM*	?
CCOC(=O)c1ccc(N2C(=O)c3n[nH]c(-c4ccco4)c3C2c2ccc([N+](=O)[O-])cc2)cc1 (centres undefined)	?	-28%	?	12µM*	23µM*
COc1ccc(-c2noc(N3CCC(C(=O)N(C)c4ccccc4)CC3)n2)cc1	-5%	-11%	-3	29µM*	?
Cc1nn2c(-c3cccc(NC(=O)c4ccccc4)c3)nnc2c2ccccc12	/	/	/	2.9µM*	4.6µM*
c1ccc2c(c1)c1c(c3ccccc32)CN2CCCC2C1 (centres undefined)	23µM*	?	-97*	8.2µM*	5.2µM*
COC(=O)C[C@H]1C=C[C@@H](NC(=O)Nc2c(C)noc2C)[C@@H](CO)O1	18%	19%	14	3%	0%
Cc1cc(N2CCN(Cc3cn(C)nc3-c3cccc(Cl)c3)CC2)cc(C)n1	16µM*	15µM*	-82*	5.8µM*	5.2µM*
Cc1ccc(-c2onc(C)c2C)cc1S(=O)(=O)N1CCC(C)CC1	/	/	/	?	21µM*
CN1C(=CC=C2C=C(I)C(=O)C(I)=C2)C(C)(C)c2ccccc21	?	-17%	10	16µM*	18µM*
O=C(c1csnn1)N1CCC2(CC1)CN(c1cccc(-c3ccccc3)c1)C2	/	/	/	21µM*	23µM*
COc1ccc(OC)c(NC(=O)c2nnn(CC(=O)Nc3ccc4c(c3)OCO4)c2N)c1	4%	8%	6	?	?
O=C(c1ccc2c3c(cccc13)CC2)C1CCCN(Cc2ccncc2)C1 (centres undefined)	-6%	13µM*	?	9.2µM*	13µM*
CCC(Oc1ccccc1F)C(=O)N1CCC(c2nc3ccccc3s2)CC1 (centres undefined)	/	/	/	16µM*	?
Cc1ccc2c(C)c(C)c(=O)n(C)c2c1	13%	9%	46	-4%	-3%
CC(C)NCc1nnc(-c2ccccc2Cl)o1	-2%	-4%	-27	-9%	1%
CCCc1c(C(=O)N/N=C(\C)c2cc(C)sc2C)nnn1-c1nonc1N	-4%	-2%	-19	18µM*	?
COc1cccc(/C=C/C(=O)c2cccc([N+](=O)[O-])c2)c1	17%	7%	-4	?	?
Cc1ccc2nc(C)c(C(=O)NN=C3CCN(C)CC3)n2c1	5.2µM*	5.2µM*	65	8%	6%
COCCN1Cc2cccc(C(=O)Nc3ccc(C(=O)OC)cc3)c2C1=O	/	/	/	4%	-5%
COc1cc2nc(N(CCCN(C)C)C(=O)c3ccc(S(=O)(=O)N(C)C4CCCCC4)cc3)sc2cc1OC	7%	3%	-79*	16µM*	?
Cc1ccc2nc(N3CCN(Cc4nnnn4C4CCCC4)CC3)c(C#N)cc2c1	-5%	-13%	-4	23µM*	?
O=C(N/C(=C\c1cccc([N+](=O)[O-])c1)C(=O)N1CCOCC1)c1ccc([N+](=O)[O-])cc1	0%	-1%	-1	-14%	3%

Source: PubChem BioAssay
